From the supplement of paper PMC10849652 come the findings set out here.

The full data set covers some 8,800 targets. This sample favours those with a hit. About 0.5% of all pairs of compound and target were hits.

Chain of UniProt P60673 (P60673 whole entry, looked up): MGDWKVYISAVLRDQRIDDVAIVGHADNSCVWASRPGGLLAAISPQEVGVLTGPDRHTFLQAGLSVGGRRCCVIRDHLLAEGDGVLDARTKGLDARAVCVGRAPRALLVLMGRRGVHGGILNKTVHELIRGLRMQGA
Chain of UniProt Q9UHX1 (Q9UHX1 whole entry, looked up): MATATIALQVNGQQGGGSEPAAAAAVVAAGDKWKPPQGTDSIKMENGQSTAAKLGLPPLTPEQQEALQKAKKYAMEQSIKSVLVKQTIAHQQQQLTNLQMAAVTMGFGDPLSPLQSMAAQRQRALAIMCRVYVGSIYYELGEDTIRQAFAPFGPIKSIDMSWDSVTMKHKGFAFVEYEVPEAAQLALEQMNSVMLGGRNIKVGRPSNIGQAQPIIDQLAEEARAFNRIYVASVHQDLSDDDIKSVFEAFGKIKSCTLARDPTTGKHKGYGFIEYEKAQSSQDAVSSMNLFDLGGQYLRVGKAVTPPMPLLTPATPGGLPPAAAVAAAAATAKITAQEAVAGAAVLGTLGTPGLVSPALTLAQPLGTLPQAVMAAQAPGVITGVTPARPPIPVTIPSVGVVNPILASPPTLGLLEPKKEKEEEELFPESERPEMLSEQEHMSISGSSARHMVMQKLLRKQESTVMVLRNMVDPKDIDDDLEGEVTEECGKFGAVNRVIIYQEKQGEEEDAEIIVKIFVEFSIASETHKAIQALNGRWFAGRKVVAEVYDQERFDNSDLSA
Chain of UniProt Q16816 (Q16816 whole entry, looked up): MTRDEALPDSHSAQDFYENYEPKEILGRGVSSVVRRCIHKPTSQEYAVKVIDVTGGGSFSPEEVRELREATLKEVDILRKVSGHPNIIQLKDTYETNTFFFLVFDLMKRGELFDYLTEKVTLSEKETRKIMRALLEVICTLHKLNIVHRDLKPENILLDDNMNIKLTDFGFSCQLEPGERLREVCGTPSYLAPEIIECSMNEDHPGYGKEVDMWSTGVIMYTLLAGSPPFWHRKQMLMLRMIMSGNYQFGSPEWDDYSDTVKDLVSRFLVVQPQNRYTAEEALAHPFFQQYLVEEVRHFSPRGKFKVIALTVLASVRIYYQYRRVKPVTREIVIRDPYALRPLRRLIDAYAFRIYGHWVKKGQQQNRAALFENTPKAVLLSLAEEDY
Chain of UniProt P54277 (P54277 whole entry, looked up): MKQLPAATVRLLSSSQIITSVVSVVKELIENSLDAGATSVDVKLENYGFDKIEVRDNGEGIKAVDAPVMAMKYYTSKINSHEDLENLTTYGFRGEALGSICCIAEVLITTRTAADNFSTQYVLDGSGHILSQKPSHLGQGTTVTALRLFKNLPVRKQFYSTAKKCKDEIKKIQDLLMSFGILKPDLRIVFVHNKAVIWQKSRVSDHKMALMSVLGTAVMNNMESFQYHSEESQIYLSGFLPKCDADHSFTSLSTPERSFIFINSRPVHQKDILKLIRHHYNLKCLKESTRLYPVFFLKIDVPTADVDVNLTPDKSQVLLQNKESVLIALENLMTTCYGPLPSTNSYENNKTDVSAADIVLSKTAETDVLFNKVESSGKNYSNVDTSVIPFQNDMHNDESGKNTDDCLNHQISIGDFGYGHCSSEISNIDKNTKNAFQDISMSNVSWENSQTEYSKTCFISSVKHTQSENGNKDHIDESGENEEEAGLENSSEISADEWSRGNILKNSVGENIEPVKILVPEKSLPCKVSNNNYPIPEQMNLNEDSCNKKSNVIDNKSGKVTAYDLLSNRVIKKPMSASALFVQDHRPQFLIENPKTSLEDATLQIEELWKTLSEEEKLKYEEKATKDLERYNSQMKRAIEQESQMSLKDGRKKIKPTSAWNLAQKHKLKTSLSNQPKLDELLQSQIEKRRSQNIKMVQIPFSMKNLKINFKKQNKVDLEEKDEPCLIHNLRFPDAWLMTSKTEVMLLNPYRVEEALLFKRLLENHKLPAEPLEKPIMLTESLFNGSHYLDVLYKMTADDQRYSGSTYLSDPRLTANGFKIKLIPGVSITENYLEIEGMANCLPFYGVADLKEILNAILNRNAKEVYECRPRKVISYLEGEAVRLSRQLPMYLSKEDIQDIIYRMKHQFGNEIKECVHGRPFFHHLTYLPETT
Chain of UniProt O75928 (O75928 whole entry, looked up): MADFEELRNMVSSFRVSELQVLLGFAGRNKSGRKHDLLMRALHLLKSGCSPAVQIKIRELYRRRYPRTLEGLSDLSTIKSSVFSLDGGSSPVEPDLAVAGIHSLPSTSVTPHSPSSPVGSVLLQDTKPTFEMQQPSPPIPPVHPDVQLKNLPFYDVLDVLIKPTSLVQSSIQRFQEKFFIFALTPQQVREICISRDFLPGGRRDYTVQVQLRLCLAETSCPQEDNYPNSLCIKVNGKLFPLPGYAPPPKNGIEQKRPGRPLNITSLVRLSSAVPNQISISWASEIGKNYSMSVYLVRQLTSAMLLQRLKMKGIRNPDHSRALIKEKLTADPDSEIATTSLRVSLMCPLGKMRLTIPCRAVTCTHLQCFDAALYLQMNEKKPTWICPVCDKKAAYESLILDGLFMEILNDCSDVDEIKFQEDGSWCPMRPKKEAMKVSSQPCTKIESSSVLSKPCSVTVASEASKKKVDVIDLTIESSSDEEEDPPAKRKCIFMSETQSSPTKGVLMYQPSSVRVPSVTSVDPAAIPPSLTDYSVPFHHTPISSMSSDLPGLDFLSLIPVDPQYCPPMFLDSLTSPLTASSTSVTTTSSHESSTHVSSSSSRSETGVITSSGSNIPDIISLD
Chain of UniProt O94806 (O94806 whole entry, looked up): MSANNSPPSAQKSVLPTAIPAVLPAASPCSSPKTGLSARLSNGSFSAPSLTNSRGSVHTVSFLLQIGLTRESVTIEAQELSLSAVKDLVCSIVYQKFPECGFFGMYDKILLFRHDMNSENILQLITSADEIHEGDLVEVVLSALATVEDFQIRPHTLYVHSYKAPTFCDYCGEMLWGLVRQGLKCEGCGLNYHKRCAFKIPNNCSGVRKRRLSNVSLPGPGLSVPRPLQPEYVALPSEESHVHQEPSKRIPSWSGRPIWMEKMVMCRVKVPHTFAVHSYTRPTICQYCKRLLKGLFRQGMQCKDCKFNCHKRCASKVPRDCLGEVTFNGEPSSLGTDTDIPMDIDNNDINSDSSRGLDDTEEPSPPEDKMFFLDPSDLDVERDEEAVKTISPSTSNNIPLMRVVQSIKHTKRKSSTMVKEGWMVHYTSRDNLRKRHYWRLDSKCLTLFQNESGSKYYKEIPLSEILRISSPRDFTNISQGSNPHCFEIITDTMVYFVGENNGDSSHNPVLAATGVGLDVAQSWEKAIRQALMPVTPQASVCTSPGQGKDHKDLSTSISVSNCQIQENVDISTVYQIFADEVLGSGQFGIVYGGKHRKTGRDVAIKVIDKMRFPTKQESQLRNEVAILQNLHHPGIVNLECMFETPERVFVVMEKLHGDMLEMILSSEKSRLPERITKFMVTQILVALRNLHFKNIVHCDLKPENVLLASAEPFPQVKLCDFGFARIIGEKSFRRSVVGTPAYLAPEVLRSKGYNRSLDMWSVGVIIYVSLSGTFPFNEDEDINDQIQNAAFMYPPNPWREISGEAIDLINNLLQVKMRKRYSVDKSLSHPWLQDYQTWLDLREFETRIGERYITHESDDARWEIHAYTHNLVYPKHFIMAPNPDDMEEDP
Chain of UniProt O60237 (O60237 whole entry, looked up): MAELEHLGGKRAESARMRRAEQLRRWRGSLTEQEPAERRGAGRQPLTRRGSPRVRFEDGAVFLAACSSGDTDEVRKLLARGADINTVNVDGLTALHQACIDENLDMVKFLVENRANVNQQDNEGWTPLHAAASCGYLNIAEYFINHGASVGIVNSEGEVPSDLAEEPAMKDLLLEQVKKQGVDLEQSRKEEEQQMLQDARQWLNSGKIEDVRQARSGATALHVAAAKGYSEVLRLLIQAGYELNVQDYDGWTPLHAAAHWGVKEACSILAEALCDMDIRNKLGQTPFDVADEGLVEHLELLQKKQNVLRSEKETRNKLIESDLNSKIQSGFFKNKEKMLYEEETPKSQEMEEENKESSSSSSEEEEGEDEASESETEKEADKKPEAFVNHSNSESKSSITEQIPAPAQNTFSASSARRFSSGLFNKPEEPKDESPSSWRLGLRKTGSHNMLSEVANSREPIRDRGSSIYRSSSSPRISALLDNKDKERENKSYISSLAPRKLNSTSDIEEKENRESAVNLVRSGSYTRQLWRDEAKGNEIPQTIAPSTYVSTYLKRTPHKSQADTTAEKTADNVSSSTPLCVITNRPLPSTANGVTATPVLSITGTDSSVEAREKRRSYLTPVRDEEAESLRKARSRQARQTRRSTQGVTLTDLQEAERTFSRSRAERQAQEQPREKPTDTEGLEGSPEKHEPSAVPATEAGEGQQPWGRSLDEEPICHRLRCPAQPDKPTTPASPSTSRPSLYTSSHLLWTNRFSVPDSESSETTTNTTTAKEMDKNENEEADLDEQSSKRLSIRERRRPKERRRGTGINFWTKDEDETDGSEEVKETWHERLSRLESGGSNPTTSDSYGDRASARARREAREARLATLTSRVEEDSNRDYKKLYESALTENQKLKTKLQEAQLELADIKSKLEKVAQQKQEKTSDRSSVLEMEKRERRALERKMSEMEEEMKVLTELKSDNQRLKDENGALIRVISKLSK
Chain of UniProt Q15004 (Q15004 whole entry, looked up): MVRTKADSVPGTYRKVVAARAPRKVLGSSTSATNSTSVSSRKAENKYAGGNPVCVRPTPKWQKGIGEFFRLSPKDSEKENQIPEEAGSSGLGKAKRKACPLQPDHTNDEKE
Chain of UniProt Q9BRQ0 (Q9BRQ0 whole entry, looked up): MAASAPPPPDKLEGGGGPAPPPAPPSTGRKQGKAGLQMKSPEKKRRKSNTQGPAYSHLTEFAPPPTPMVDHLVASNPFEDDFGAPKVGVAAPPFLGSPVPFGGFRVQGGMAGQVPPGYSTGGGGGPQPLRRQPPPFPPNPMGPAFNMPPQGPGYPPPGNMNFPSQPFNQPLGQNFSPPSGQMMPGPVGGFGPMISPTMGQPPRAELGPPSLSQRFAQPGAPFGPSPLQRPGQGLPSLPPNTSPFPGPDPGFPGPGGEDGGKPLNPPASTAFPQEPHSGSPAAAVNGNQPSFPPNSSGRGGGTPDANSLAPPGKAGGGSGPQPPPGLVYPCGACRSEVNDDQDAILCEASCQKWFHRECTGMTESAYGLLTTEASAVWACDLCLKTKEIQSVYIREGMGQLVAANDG

Compound in one assay: Cc1cc(Nc2cc(N3CCN(C)CC3)nc(Sc3ccc(NC(=O)C4CC4)cc3)n2)n[nH]1 [tozasertib]
The experiment in a line: log2 fold change, soluble protein after heating vs DMSO (PISA); higher = thermal stabilisation; K562 lysate, 10 uM; active = over 0.2 and 3.5 SD of the protein, either way, in both replicates (recomputed). The gist of the method: (§1)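 Values give the log-two fold change in thermal stability against solvent controls, from duplicates. Crude K562 extract at 1 mg/mL protein, made by dounce homogenisation in PBS pH 7.4 with 1 mM MgCl2, was treated with 10 μM compound for 30 min. After 3 min heating across 48°C-58°C, aliquots were pooled, adjusted to 0.5% NP-40 at 4°C and centrifuged at 21,000xg for 90 min. The supernatant was measured by TMTpro 16plex LC-MS/MS with channel sums equalised.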
PIAS2 (UniProt O75928): the log2 fold change was 0.048 (inactive).

For the target PRIMPOL (UniProt Q96LW4), the log2 fold change was -0.031 (inactive).

With PCLAF (UniProt Q15004), the log2 fold change was -0.029 (inactive).

For PTK2B (UniProt Q14289), the log2 fold change was 0.019 (inactive).

Regarding PECR (UniProt Q9BY49), the log2 fold change is -0.053 (inactive).

As to PFN1 (UniProt I3L3D5), the log2 fold change was -0.051 (inactive).

Consider PHC1 (UniProt P78364), for which the log2 fold change is 0.022 (inactive).

For the target PDE4DIP (UniProt E9PS60), the log2 fold change is -0.026 (inactive).

As for PPP1R12B isoform 6 (UniProt O60237), the log2 fold change is -0.015 (inactive).

As to PIM1 isoform 2 (UniProt P11309), the log2 fold change was 0.046 (inactive).

Take PPP2R3C (UniProt Q969Q6): the log2 fold change was 0.036 (inactive).

Take PRR4 (UniProt Q16378): the log2 fold change was 0.412 (inactive).

Regarding PRKD3 (UniProt O94806), the log2 fold change was 0.092 (inactive).

With PMS1 (UniProt P54277), the log2 fold change was -0.053 (inactive).

With PYGO2 (UniProt Q9BRQ0), the log2 fold change is -0.076 (inactive).

Regarding PPP1R14C (UniProt Q8TAE6), the log2 fold change was 0.08 (inactive).

As for PUF60 isoform 2 (UniProt Q9UHX1), the log2 fold change was -0.161 (inactive).

With PNPLA4 (UniProt P41247), the log2 fold change is -0.011 (inactive).

As to POLR2F (UniProt U3KPV3), the log2 fold change was 0.109 (inactive).

In the case of PTK2 isoform 2 (UniProt Q05397), the log2 fold change is 0.125 (inactive).

Consider PHF14 (UniProt O94880), for which the log2 fold change is -0.117 (inactive).

As to PCBP2 (UniProt F8W0G4), the log2 fold change is -0.069 (inactive).

PFN3 (UniProt P60673): the log2 fold change was 0.155 (inactive).

On to PPME1 (UniProt Q9Y570), for which the log2 fold change was 0.072 (inactive).

Consider PIK3CG (UniProt P48736), for which the log2 fold change is -0.038 (inactive).

As for PHKG1 isoform 2 (UniProt Q16816), the log2 fold change is -0.172 (inactive).

For PHOSPHO2 (UniProt C9JD35), the log2 fold change is 0.234 (inactive).

Compound in the next assay: Cc1ccc(-n2nc(C(C)(C)C)cc2NC(=O)Nc2ccc(OCCN3CCOCC3)c3ccccc23)cc1 [doramapimod]
The assay is described as above. The gist of the method:
as §1
Take PIAS2 (UniProt O75928): the log2 fold change was -0.007 (inactive).

With PPP2R5C isoform 2 (UniProt Q13362), the log2 fold change was -0.043 (inactive).

On to PIP5K1A (UniProt Q99755), for which the log2 fold change is 0.093 (inactive).

For the target PRIMPOL (UniProt Q96LW4), the log2 fold change was 0.014 (inactive).

Regarding PCLAF (UniProt Q15004), the log2 fold change is 0.009 (inactive).

Turning to PPIC (UniProt P45877), the log2 fold change is 0.086 (inactive).

For PHC1 (UniProt P78364), the log2 fold change was -0.254 (inactive).

Turning to PDE4DIP (UniProt E9PS60), the log2 fold change is 0.075 (inactive).

For the target PPP1R12B isoform 6 (UniProt O60237), the log2 fold change was 0.047 (inactive).

For the target PIM1 isoform 2 (UniProt P11309), the log2 fold change is -0.012 (inactive).

Consider PRKD3 (UniProt O94806), for which the log2 fold change is -0.075 (inactive).

On to PMS1 (UniProt P54277), for which the log2 fold change is -0.03 (inactive).

With PCBP2 (UniProt F8VRH0), the log2 fold change is -0.01 (inactive).

With PYGO2 (UniProt Q9BRQ0), the log2 fold change was 0.032 (inactive).

With NA (UniProt Q4G0T1), the log2 fold change was 0.042 (inactive).

For PDIA4, A0A499FI48, the log2 fold change is -0.039 (inactive).

For the target PUF60 isoform 2 (UniProt Q9UHX1), the log2 fold change was -0.058 (inactive).

With PNPLA4 (UniProt P41247), the log2 fold change was 0.825 (active).

Take PIK3CD (UniProt O00329): the log2 fold change was 0.03 (inactive).

On to PFN3 (UniProt P60673), for which the log2 fold change was 0.083 (inactive).

For PLXND1 (UniProt Q9Y4D7), the log2 fold change was 0.171 (inactive).

As to PIK3CG (UniProt P48736), the log2 fold change was 0.04 (inactive).

PHKG1 isoform 2 (UniProt Q16816): the log2 fold change is 0.038 (inactive).

As to PHOSPHO2 (UniProt C9JD35), the log2 fold change was -0.084 (inactive).
